Reference: ChEMBL document CHEMBL3988442, “University of Dundee, Small-Polar-MMV Screening Library” (2021)
In all, about 48,000 compounds went through this assay and about 13,000 (27%) showed an effect of 50% or more. Some of the results follow.

These compounds were tested on Wolbachia pipientis (assay: Anti-Wolbachia Cell-Based Screen). Conditions: 5 µM.
Assay type: functional
Parameters: scale not given: in the data most compounds retested in dose-response had high values

| Compound | Percent Effect |
| --- | --- |
| CCOc1cc(C)nc(N2CCN(C(=O)c3ccnn3C)CC2)n1 | 4.776% |
| CC(C)N(C)Cc1cnc2n1CCN(C(=O)Cc1ccccn1)C2.O=C(O)C(F)(F)F.O=C(O)C(F)(F)F | 116.4% |
| CCc1cccc(NS(=O)(=O)c2cc3c(c(C(=O)O)c2)OCCO3)c1 | 10.09% |
| Cc1cccc(N2CCC(N3CCCC4(CNC(=O)O4)C3)CC2)c1C (configuration not stated) | -4.7% |
| Cc1cc(NC2CCN(c3ccc(F)cc3)CC2)n2nc(C)cc2n1 | -5.138% |
| CCN1CCN(C(=O)C(C)N2CCN(Cc3nccn3C)CC2)CC1 (configuration not stated) | 0.1033% |
| O=C(NCCc1nnc[nH]1)Nc1cccc(SC(F)F)c1 | -17.31% |
| COCCc1noc(-c2ccc(-c3cc[nH]n3)nc2)n1 | 6.666% |
| CC(=O)N[C@@H]1CN(C(=O)c2ccc[nH]2)C[C@H]1c1ccc(C)o1 | -8.166% |
| CN(C)C(=O)C1CN(c2ncccn2)CCN1C (configuration not stated) | 84.43% |
| Cc1cc(C(=O)Nc2ccc3c(c2)N(C)CCN(C)C3)on1 | 108.1% |
| CC(c1nc(C2CC2)no1)N1CCN(CCN2CCCC2=O)CC1 (configuration not stated) | 130.5% |
| O=C(O)C(F)(F)F.c1ccc(CN2CCc3ncnc(C4CC4)c3CC2)cc1 | 85.35% |
| CCN(C(c1cccnc1)c1cc(C)cc(C)c1)S(C)(=O)=O (configuration not stated) | 1.72% |
| Cc1cc(C)c2c(N(C)CC3COCCO3)ncnc2n1 (configuration not stated) | -3.038% |
| CC(C)C[C@H](N)C(=O)N1CC2(CCNCC2)c2cc(Cl)ccc21.Cl.Cl | 115.3% |
| Cc1noc(C(C)N2CCN(c3ncnc4ccccc34)CC2)n1 (configuration not stated) | -16.31% |
| COc1cccc(N2CCN(C(=O)C(O)CC(C)C)CC2=O)c1 (configuration not stated) | 12.91% |
| Cc1noc([C@]23COC[C@H]2CN(C(=O)CN(C)C)C3)n1.O=C(O)C(F)(F)F | 111.8% |
| CNC(=O)c1cc2c(nc1NCC1CC1)CCN(S(=O)(=O)C1CC1)CC2 | 20.95% |
| Cc1ccc(S(=O)(=O)NC(=O)CCOCC(C)C)s1 | 14.43% |

| Compound | Percent Effect |
| --- | --- |
| Cn1ncc2c(N3CCN4CCCCC4C3)nc(C3CCCC3)nc21 (configuration not stated) | 111.9% |
| Cc1nc(CSc2ccc(C(F)(F)F)cn2)no1 | -11.09% |
| CCN1CCN(C(=O)C2CCCc3[nH]ncc32)CC1 (configuration not stated) | -17.44% |
| CC(C)c1nnc2n1CCN(C(=O)c1ccc3cc[nH]c3c1)C2 | -4.188% |
| COCc1nc(C(=O)N2CCN(Cc3cc(C)on3)CC2)cs1 | -18.23% |
| Cn1cnc(S(=O)(=O)NCC2(O)CCc3ccccc3C2)c1 (configuration not stated) | -0.2896% |
| Cc1nn(C)c(Cl)c1C1CCCN1C(=O)c1ccc2c(c1)OCO2 (configuration not stated) | 4.266% |
| Cc1ccc(C2(CN3CCCC3)CCNCC2)nc1 | 5.469% |
| COCCNc1nc2c(c(NCc3cnc(C)cn3)n1)CCNCC2 | -9.122% |
| Cc1c(F)cc(C(=O)NCC(F)(F)F)cc1NCC(=O)N(C)C | 4.918% |
| CCN(Cc1ccncc1)Cc1c[nH]nc1-c1ccc(F)cc1 | -6.114% |
| CO[C@@H]1CC[C@H]2[C@H]1OCCN2Cc1ccc(F)cc1.O=C(O)C(F)(F)F | 109.6% |
| CS(=O)(=O)c1ccc(OCCNCc2c(F)cccc2F)cc1 | -4.502% |
| Cc1ccc(CNC(=O)CNCC2CCN(CCO)CC2)s1 | 0.4784% |
| O=C(c1nc(N2CCCC2)ncc1Cl)N1CCN(Cc2ccsc2)CC1 | 11.05% |
| Cc1cccc(-c2nc(CNC3CCc4ncnn4C3)no2)c1 (configuration not stated) | 121.2% |
| Cc1cncc(C2CCCN(C(=O)c3scnc3C)C2)n1 (configuration not stated) | -6.162% |
| Cc1cc(C)cc(CN2CCN(C(=O)C3CCC3)[C@@H]3CS(=O)(=O)C[C@@H]32)c1 | 5.878% |
| Cc1nnc2n1CCN(C(=O)CN1C(=O)CCCc3ccccc31)C2 | -14.77% |
| Cc1ccc(-c2ncc(C(=O)N3CCCN4CCC[C@H]4C3)c(O)n2)cc1 | -8.702% |
| CC(C)(CO)CCCNC(=O)NC1(C)Cc2ccccc2C1 | 128.7% |
